From PubChem BioAssay AID2391 (Southern Research Specialized Biocontainment Screening …, 2010)
About 410 (0.13%) of roughly 310,000 compounds were called active. Not shown: some 2% with an inconclusive outcome. The rule behind the calls is not given here. Not all results are given here. Results with a measured potency or affinity are listed apart.

Test: inhibition of RSV-induced cytopathic effect – HEp-2 cells, primary 10 µM value included (AID 2391)
Conditions: at 10 µM, hits give high values

CPE inhibition, inactive:
Cc1cc(NC(=O)CCC(=O)N(CC(=O)NCC2CCCO2)c2cccc(F)c2)no1 (stereo not given) 0.87%
CC(=O)NC1(C(F)(F)F)C(=O)Nc2c1c(=O)[nH]c(=O)n2-c1ccccc1 (stereo not given) -0.08%
CCCCCCC(=O)N1CCC(c2nc3c(nnn3Cc3ccccc3Cl)c(=O)[nH]2)CC1 -3.63%
Cc1ccc(Nc2ccc(S(=O)(=O)N3CCOCC3)cc2[N+](=O)[O-])cc1C 7.23%
CC1=Nc2cc(C(=O)N3CCCCC3)ccc2Sc2ccc(C)cc21 4.9%
CC1=Nc2cc(C(=O)N3CCCC3)ccc2Sc2ccc(C)cc21 3.72%
COc1ccc(N2CCN(c3nc(C)c(C)c(=O)[nH]3)CC2)cc1 1.02%
COCCOc1cc(NC(=O)CS(=O)CC(=O)N(C)C)c(Cl)cc1Cl (stereo not given) 1.9%
O=C(Nc1ccccc1)c1ccc(NC(=O)C2CC2)cc1 2.88%
O=C(Nc1ccc(Nc2ccccc2)cc1)C1CC1 0.83%
CNC(=O)CO/N=C/c1ccc(N(C)C)cc1 2.24%
COc1ccc2cc(CN(Cc3cccnc3)S(=O)(=O)c3ccccc3)c(=O)[nH]c2c1 5.1%
CCCNC(=O)c1cc(S(=O)(=O)N2CCCCC2)ccc1N1CCOCC1 -0.63%
CCn1c(-c2nonc2NC(=O)c2ccccc2)nc2ccccc21 -1.62%
CCC(=O)Nc1nonc1-c1nc2ccccc2n1CC(C)C 4.88%
CC(C)NC(=O)CSc1ccccc1C(=O)NNC(=O)Cn1ccc(C(F)(F)F)n1 -1.83%
CCOc1ccc(C(C)=O)cc1CN1C(=O)NC2(CCCCCC2)C1=O -0.88%
CCOC(=O)c1nn(-c2ccccc2)c(=O)cc1OCC(=O)Nc1cc(C)ccc1OC 0.86%
O=C(NCc1cccs1)C1CCN(C(=O)NCc2ccccc2)CC1 0.51%
CCN1C(=O)/C(=C2/C(=O)N3c4c(cc(OC(C)=O)cc42)C(C)=CC3(C)C)SC1=S 7.27%
COc1cc2c3c(c1)/C(=C1/SC(=S)NC1=O)C(=O)N3C(C)(C)C=C2C 17.4%
Cc1ccc(OCCNC(=O)CCc2ccccc2)cc1C -0.93%
CCc1nccn1S(=O)(=O)c1ccc2ccccc2c1 1.31%
O=C(N/N=C/c1cccnc1)c1cc(C2CC2)nc2ccccc12 1.57%
Cc1cc(C)c2nc(SCC#N)cc(C)c2c1 11.1%
C/C(N)=C(/C#N)C(=O)CSc1cc(C)c2ccccc2n1 12.3%
CC(C)S(=O)(=O)CC(=O)c1ccc(Cl)cc1 1.72%
O=C(Cn1c2ccccc2c2nc3n(c(=O)c21)CCS3)Nc1ccccc1 0.68%
Cc1ccc(C(=O)Nc2ccc3c(c2)C(=O)NC3=O)cc1 3.34%
COc1cc(-c2nnc(SCc3ccccc3Cl)o2)cc(OC)c1OC 10.5%
COc1cc(OC)cc(-c2nnc(SCc3c(F)cccc3Cl)o2)c1 9.5%
CCc1nn(CC(=O)NCCCN(Cc2ccccc2)C(C)C)c(=O)c2cc3sccc3n12 3.25%
CC(OC(=O)CSc1ccc(F)cc1)C(=O)NC1(C#N)CCCCC1 (stereo not given) 1.61%
CC(C)(C)SCCNS(=O)(=O)c1ccccc1 2.31%
COc1ccc(/C=C(/NC(=O)c2ccccc2)c2nc3ccccc3[nH]2)cc1OC 1.75%
O=C(N/C(=C/c1cccs1)c1nc2ccccc2[nH]1)c1ccccc1 -0.44%
COc1ccc(C(=O)N/C(=C/c2cccs2)C(=O)NN)cc1OC 0.82%
Cc1ccc(C(=O)N/C(=C\c2cccs2)c2nc3ccccc3[nH]2)cc1 1.69%
Cc1ccc2oc(C(=O)Nc3ccc(S(=O)(=O)Nc4onc(C)c4C)cc3)cc(=O)c2c1 1.61%
Cc1cc(C)c(C(=O)Nc2ccc(S(=O)(=O)Nc3onc(C)c3C)cc2)c(C)c1 0.27%
Cc1ccc2oc(C(=O)Nc3ccc(S(=O)(=O)Nc4ncccn4)cc3)c(C)c2c1 1.95%
Cc1ccc2c(=O)cc(C(=O)Nc3ccc(S(=O)(=O)Nc4onc(C)c4C)cc3)oc2c1 1.69%
O=C(N/N=C/c1cc2c(cc1Cl)OCO2)c1cccc(Br)c1 0.51%
COc1ccc(C(c2nnnn2Cc2ccccc2)N2CCN(c3nc4ccccc4s3)CC2)cc1OC (stereo not given) 8.79%
CNC(=O)NC(=O)COC(=O)/C=C/c1cccc(Br)c1 4.26%
COC(=O)c1cccc(CSc2nc(-c3ccccc3)c(C#N)c(=O)[nH]2)c1 -0.22%
O=C(COc1ncnc2ccc(Br)cc12)NC1CCCC1 -0.78%
N#CCSc1ncnc2ccccc12 0.16%
O=C(COc1ncnc2ccccc12)NCCc1ccccc1 4.07%
c1ccc(OCCOc2ncnc3ccccc23)cc1 2.27%
c1ccc(CSc2ncnc3ccccc23)cc1 -0.1%
COCCNC(=O)COc1ncnc2ccc(Br)cc12 0%
CCOC(=O)c1c(C)c(C(=O)Nc2ccc3c(c2)OCCO3)c(C)n1C -0.46%
N#Cc1nc(-c2ccco2)oc1NCc1ccco1 1.01%
O=C(COc1ccccc1)Nc1ccccc1C(=O)NCc1ccco1 -0.74%
CC1CCc2[nH]c3ccc(C(=O)N(C)CC(=O)Nc4ccc(F)cc4)cc3c2C1 (stereo not given) 5.53%
COc1ccc(NC(=O)CN(C)C(=O)c2ccc3[nH]c4c(c3c2)CC(C)CC4)cc1 (stereo not given) 6.52%
CCOc1cccc2c1OC1(C)CC2NC(=O)N1c1ccc(OC)cc1 (stereo not given) 0.71%
C=CCN(c1ccc(F)cc1)S(=O)(=O)c1cc(C(=O)OCC(=O)N(C)C2CCS(=O)(=O)C2)ccc1Cl (stereo not given) 0.97%
CCC(=O)NC(=S)Nc1ccc(NC(=O)COc2ccc(Cl)cc2Cl)cc1 3.92%
CCC(=O)NC(=S)Nc1ccc(NC(=O)COc2ccccc2)cc1 -0.96%
Nc1nc(SCCN2C(=O)c3ccccc3C2=O)n[nH]1 -0.57%
CCOC(=O)C1(Cc2cccc(OC)c2)CCN(Cc2cccn2-c2ccccn2)CC1 0.49%
CCOC(=O)C1(Cc2ccccc2)CCN(Cc2cccn2-c2nccs2)CC1 3.06%
O=C(O)CN=C(NS(=O)(=O)c1ccc(Cl)cc1)c1ccc(F)cc1 0.86%
O=C(CSc1nc2ccccc2c(=O)n1Cc1ccco1)NCc1ccco1 0.72%
CCOC(=O)CSc1nc2ccccc2c(=O)n1Cc1ccco1 0.79%
Cc1[nH]n(-c2ccccc2)c(=O)c1Sc1ccc(Cl)cc1 2.83%
Cc1ccc(OCCn2cnc3cc([N+](=O)[O-])ccc3c2=O)cc1 5.29%
COc1ccc(N(CC(=O)NC2CCCCC2)C(=O)c2ccc(C)s2)cc1OC 5.93%
COc1ccc(N(CC(=O)NC2CCCC2)C(=O)c2ccc(C)s2)c(OC)c1 41%
CC(=O)c1ccc(OCCCC(=O)NNC(=O)c2ccccn2)cc1 1.08%
Cn1c(=O)c2ccccc2n(CC(=O)N2CCCc3ccccc32)c1=O 12.6%
COc1cc(C2NC(=O)NC(C)=C2C(=O)OCc2ccc(C)cc2)cc(OC)c1OC (stereo not given) 1.37%
CN(CC(=O)Nc1ccc(Cl)c(Cl)c1)C(=O)CNC(=O)C1CCCCC1 -0.65%
O=C(Cn1cnc2ccccc21)N/N=C/c1ccccc1 1.41%
CCOC(=O)c1c(-c2cccc(C)c2)csc1NC(=O)C1CC=CCC1C(=O)O (stereo not given) 1.3%
CCOC(=O)c1c(-c2ccccc2)csc1NC(=O)c1cc(-c2ccccc2OC)on1 3.07%
COC(=O)c1c(-c2ccccc2)noc1C 3.69%
COC(=O)c1c(-c2ccc(C)cc2)csc1NC(=O)c1c(-c2ccccc2)noc1C 45.8%
O=C(COc1ccc(S(=O)(=O)N2CCOCC2)cc1)NC1CC1 0.7%
CCO/N=C1\C(=O)N(c2ccccc2)c2ccccc21 10.6%
CN1CCN(c2ccc(Nc3ccnc4cc(Cl)ccc34)cc2)CC1 0.21%
Cc1ccc2[nH]ccc(=O)c2c1 4.4%
CCNc1oc(-c2cccc3ccccc23)nc1C#N 31%
CNc1oc(-c2cccc3ccccc23)nc1C#N 22.2%
O=C(NC1CCCCC1)c1cc(S(=O)(=O)N2CCOCC2)c(Cl)cc1Cl -0.26%
CC1CCN(C(=O)CCc2nnc3ccc(NCCCN4CCCC4=O)nn23)CC1 2.33%
COC(=O)c1ccc(COC(=O)CNC(=O)c2ccc(-c3ccccc3)cc2)cc1 3.63%
COc1ccc2oc(C(=O)NCCC(C)C)c(C)c2c1 3.36%
Cc1nc2ccccc2nc(C)c1=NOCc1cccc(Cl)c1 3.77%
Cc1nc2ccccc2nc(C)c1=NOCc1ccc(C#N)cc1 3.19%
CCNC(=O)CC1C(=O)N(c2ccc(F)cc2)C(=S)N1CCc1ccncc1 (stereo not given) -1.58%
CCOC(=O)c1sc(NS(=O)(=O)c2ccc(F)cc2)nc1C -0.12%
O=S(=O)(NC1CCN(Cc2ccccc2)CC1)c1ccc2ccccc2c1 -0.58%
